# Screening data (PubChem)
# Arbovirus anti – blocks arbovirus infection. actives 0.37% (n = 200,000). AID 1251. arbovirus infection cell-based antiviral screen. inhibition, % at 10 µM; in the data active = inhibition above about 30%
# Wee1 degr inh – human Wee1 degradation inhibition, primary screen; P30291; HeLa Luc-Wee1K328M stability, luciferase luminescence; 100% = proteasome inhibitor MG132 effect; reporter increase, % at 5 µM; actives 1.2% (n = 220,000); AID 1321;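 active = activation above the mean of all tested compounds plus 3 SD, set per screening run, cut at about 8.8% in these data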;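 note: cells exposed to compound for 20 h before luminescence read; 0% = DMSO alone and 100% = MG132 at 30 µM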
# Hsp70 activator – transcriptional activators of Hsp70; HeLa Hsp70 promoter luciferase reporter, luminescence; scaled: vehicle 0, proteasome-inhibitor control 100%; activation, % at 10 µM; actives 0.04% (n = 200,000); AID 1203;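 active = activation above the mean across all tested compounds plus 3 SD, cutoff set per campaign, cut at about 5.5% in these data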;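 note: 100% = MG132 at 30 µM as the positive control and 0% = DMSO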
# PKD1 inh – inhibitors of human PKD1 kinase; PKD1 kinase fluorescence polarization assay; inhibition, % (test concentration not listed); actives 0.056% (n = 200,000); AID 797; in the data active = inhibition above about 50%
# Target sequence (Q15139 whole entry, looked up): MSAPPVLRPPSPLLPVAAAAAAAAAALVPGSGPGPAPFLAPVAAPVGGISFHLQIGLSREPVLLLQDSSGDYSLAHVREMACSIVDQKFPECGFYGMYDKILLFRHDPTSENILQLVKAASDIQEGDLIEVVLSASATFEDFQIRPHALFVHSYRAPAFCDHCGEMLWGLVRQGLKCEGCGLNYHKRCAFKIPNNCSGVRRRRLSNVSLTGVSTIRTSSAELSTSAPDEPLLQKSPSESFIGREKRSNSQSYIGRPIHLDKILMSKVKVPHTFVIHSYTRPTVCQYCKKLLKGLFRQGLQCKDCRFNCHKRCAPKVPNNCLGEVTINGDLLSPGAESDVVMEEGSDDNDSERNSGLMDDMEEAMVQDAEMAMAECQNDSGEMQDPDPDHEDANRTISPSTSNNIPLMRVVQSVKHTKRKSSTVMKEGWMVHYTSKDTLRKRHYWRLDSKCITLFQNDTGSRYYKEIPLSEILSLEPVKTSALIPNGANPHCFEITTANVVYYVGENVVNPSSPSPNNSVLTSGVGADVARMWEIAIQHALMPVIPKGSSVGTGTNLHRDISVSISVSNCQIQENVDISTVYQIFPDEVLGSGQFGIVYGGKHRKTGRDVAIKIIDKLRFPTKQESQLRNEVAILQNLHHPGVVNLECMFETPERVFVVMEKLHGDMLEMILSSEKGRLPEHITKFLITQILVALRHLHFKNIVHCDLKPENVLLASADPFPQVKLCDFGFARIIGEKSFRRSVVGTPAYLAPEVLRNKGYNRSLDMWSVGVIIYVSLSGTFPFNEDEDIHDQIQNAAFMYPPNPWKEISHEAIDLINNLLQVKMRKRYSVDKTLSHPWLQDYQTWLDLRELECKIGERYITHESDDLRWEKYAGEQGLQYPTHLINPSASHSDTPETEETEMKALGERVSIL
# HMGR II inh – blocks class II HMG-CoA reductase of Enterococcus faecalis. inhibition, % at 10 µM. purified E. faecalis HMGR, NADPH absorbance 340 nm kinetic. actives 0.41% (n = 190,000). AID 1066;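 active = inhibition above a set limit, the median over all tested compounds plus 3 SD, cut at about 9.5% in these data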;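 note: enzyme runs in reverse so mevalonate oxidation gives rising NADPH absorbance; 0% = complete reaction with DMSO and 100% = background rate lacking mevalonate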
# Wee1 stab conf – confirmation of human Wee1 degradation inhibitors; shares compounds with Wee1 degr inh; HeLa Luc-Wee1K328M degradation, luminescence; vehicle 0%, proteasome-blocked wells 100%; activation, % at 5 µM; actives 4% (n = 1,100); AID 1410; in the data active = activation above about 8.9%
# * = called active by the depositor; . = not tested or not shown. Most compounds without a hit are left out; they make up all but 2% or so of the library.
SMILES,Arbovirus anti,Wee1 degr inh,Hsp70 activator,PKD1 inh,HMGR II inh,Wee1 stab conf
N#Cc1ccc(OCC(=O)OCC(=O)NCCC2=CCCCC2)cc1,1.0,2.0,-0.5,-15.5,-4.9,.
O=C(O)COc1ccccc1/C=N/NC(=O)CN1CCN(Cc2ccc(Cl)cc2)CC1,.,24.6*,.,.,.,2.0
CN(C)C(=S)NC(=O)C12CC3(C)CC(C)(CC(C)(C3)C1)C2,.,10.9*,.,.,.,-1.4
O=C(O)Cn1c(CCS(=O)(=O)c2ccc(Br)cc2)nc2ccccc21,4.8,12.8*,0.0,3.0,-0.6,-0.7
C/C(Cc1ccccc1)=N/NC(=O)CNC(=O)C(c1ccccc1)c1ccccc1,.,11.5*,.,.,.,-3.1
O=C1N=C(N2CCCC2C(=O)O)S/C1=C\c1ccco1 (configuration not stated),4.2,12.9*,-0.3,9.4,-3.0,2.6
CN(c1cccc(NC(=O)CN(c2cccc(F)c2)S(C)(=O)=O)c1)S(C)(=O)=O,3.5,-0.3,0.9,-6.3,3.6,.
Cc1ccc(S(=O)(=O)N2CCCCC2)cc1C(=O)Nc1cccnc1,.,18.2*,.,.,.,1.9
Cn1cc(Br)c(-c2cccc(NC(=O)CCCC(=O)O)c2)n1,.,-3.6,.,.,.,.
CN(C)CCOC(=O)c1ccc2[nH]c3c(c2c1)CSCC3,.,-4.9,.,.,.,.
CC(=O)Nc1cccc(/C(C)=N/NC(=O)c2ccc(CN3CCOCC3)cc2)c1,-4.0,-3.1,-0.3,-0.8,1.5,.
Cc1c(Br)c([N+](=O)[O-])nn1CC(=O)Nc1ccc(C(N)=O)cc1,7.4,0.2,0.0,0.0,-2.5,.
N#C/C(=C/Nc1ccccc1C(=O)O)C(N)=O,.,0.9,.,.,.,.
O=C(NNC(=S)NC1CC2C=CC1C2)c1cccnc1 (configuration not stated),.,1.4,.,.,.,.
O=S1(=O)N=C(Nc2ccc(N3CCOCC3)c(Cl)c2)c2ccccc21,1.0,11.0*,0.6,5.4,6.4,5.8
COCCCNC(=O)Nc1ccc(Br)cc1Cl,10.3,11.2*,1.3,-5.8,-9.2,4.1
CCCN1CCN(C(=O)Cn2cnc3ccc(S(=O)(=O)N4CCC(C)CC4)cc3c2=O)CC1,8.8,-2.5,0.1,-3.8,0.7,.
CN(Cc1ccc(F)cc1)Cc1nc(-c2cnccn2)no1,1.7,-1.0,-0.1,6.2,-4.2,.
COc1cc(CNc2ccc(N3CCN(C(C)=O)CC3)cc2)ccc1OCc1ccc(F)cc1,-4.2,11.6*,-0.2,-4.3,-2.3,3.0
N=c1c2c3c(sc2ncn1Cc1ccco1)CCCCC3,10.5,11.6*,0.0,5.2,-3.4,-1.7
COC(=O)c1nnn(-c2nonc2N)c1COc1ccc(C=O)cc1OC,6.8,0.4,-0.3,10.6,-5.6,.
COCCCNCCCCSc1ccc(Cl)cc1,-14.0,5.8,0.0,-2.7,-9.1,.
CSCCC1NC(=O)N(CC(=O)Nc2ccc(-c3ccccc3)cc2)C1=O (configuration not stated),.,0.7,.,.,.,.
CCn1c2ccccc2c2cc(NC(=O)c3ccccc3[N+](=O)[O-])ccc21,3.5,-0.8,-0.3,4.2,-3.3,.
CCOC(=O)c1c(-c2ccc(F)cc2)csc1/N=C/N(C)C,-6.8,0.7,-0.1,1.3,3.6,.
SMILES,Arbovirus anti,Wee1 degr inh,Hsp70 activator,PKD1 inh,HMGR II inh,Wee1 stab conf
O=S(=O)(c1ccc(Cl)cc1Cl)n1ccc2cccnc21,4.1,12.5*,1.4,-4.4,-4.5,5.6
O=C(O)c1ccc2nc3c(nc2c1)-c1ccccc1C3=O,-8.8,17.1*,-0.1,9.8,-3.8,5.0
COc1ccc(S(=O)(=O)NCCc2nnc3ccc(SCc4cccnc4)nn23)cc1,-2.4,4.2,-0.2,4.0,-2.3,.
Cc1cc(C)n2nc(-c3ccc(F)cc3)nc2n1,-0.9,15.9*,0.5,-7.5,-4.8,2.3
CCOC(=O)N1CCN(C(=O)CCCCn2c(=S)[nH]c3ccsc3c2=O)CC1,3.5,13.1*,0.4,-0.1,-5.1,1.1
O=C(c1cccs1)n1nc(-c2ccccc2)nc1NCc1ccco1,-11.9,0.1,-0.2,-0.9,0.7,.
O=C(COC(=O)C1CC(=O)N(Cc2ccccc2)C1)Nc1ccc2c(c1)OCO2 (configuration not stated),6.2,0.7,-0.3,0.9,1.7,.
